# Active and inactive are the calls of the source. The calls were made as follows: active = hit-call score of the fitted dose curve at least 0.9, where 1 is the maximum; inactive = score below 0.9.
# Assays:
# Conditions in all cases: mRNA level, 48 h; actives raise or lower the signal
# [1] = read-out: Heat shock 70 kDa protein 1 (HSPA1A), gene 3303; experiment: LTEA_HepaRG_HSPA1A: Life Technologies and Expression Analysis (LTEA) Assay for Heat shock 70 kDa protein 1 (HSPA1A) using HepaRG (AID 2283502)
# Method in brief: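 Cells were plated and cultured for 48 h, then switched to serum-free induction medium. Chemicals were added at eight half-log concentrations up to 100 uM for 48 h. RNA was then isolated and HSPA1A measured by qRT-PCR with bidirectional curve fitting against DMSO.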
# [2] = read-out: Hypoxia-inducible factor 1-alpha (Homo sapiens) (UniProt Q16665); experiment: LTEA_HepaRG_HIF1A: Life Technologies and Expression Analysis (LTEA) Assay for Hypoxia-inducible factor 1 (HIF1A) Trancription factor using HepaRG (AID 2283503)
# Method in brief: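 HIF1A transcript level read by qRT-PCR (ACTB, GAPDH, POLR2A normalization) after 48 h chemical exposure of HepaRG cultures. Eight half-log concentrations, top 100 uM, 0.5% DMSO vehicle, duplicates; bidirectional curve fit against DMSO baseline.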
# [3] = read-out: 3-Hydroxy-3-Methylglutaryl-CoA Synthase 2 (HMGCS2), HMGCS2 (gene 3158); experiment: LTEA_HepaRG_HMGCS2: Life Technologies and Expression Analysis (LTEA) Assay for 3-Hydroxy-3-Methylglutaryl-CoA Synthase 2 (HMGCS2) using HepaRG (AID 2283504)
# Method in brief: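 Differentiated human HepaRG cells were exposed in duplicate for 48 h in serum-free induction medium to eight concentrations (top 100 uM, half-log steps, 0.5% DMSO). HMGCS2 mRNA was quantified by TaqMan qRT-PCR, normalised to ACTB, GAPDH and POLR2A, then fitted bidirectionally against DMSO.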
# [4] = read-out: HGF (gene 3082); experiment: LTEA_HepaRG_HGF: Life Technologies and Expression Analysis (LTEA) Assay for Hepatocyte Growth Facto (HGF) using HepaRG (AID 2283505)
# Method in brief: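 Differentiated human HepaRG cells in serum-free induction medium were exposed in duplicate for 48 h to eight concentrations (top 100 uM, half-log steps, 0.5% DMSO). HGF mRNA was quantified by qRT-PCR, normalized to ACTB, GAPDH and POLR2A.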
# [5] = read-out: Insulin Like Growth Factor 1 (IGF1), IGF1 (gene 3479); experiment: LTEA_HepaRG_IGF1: Life Technologies and Expression Analysis (LTEA) Assay for Insulin Like Growth Factor 1 (IGF1) using HepaRG (AID 2283506)
# Method in brief: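 Cells are thawed, plated and cultured 48 h, then exposed in duplicate to chemical (highest 100 uM, half-log steps, 0.5% DMSO) for another 48 h. Total RNA is analysed by Fluidigm qRT-PCR for IGF1 expression relative to vehicle.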
# [6] = read-out: Interleukin 6 (IL6), IL6 (gene 3569); experiment: LTEA_HepaRG_IL6: Life Technologies and Expression Analysis (LTEA) Assay for Interleukin 6 (IL6) using HepaRG (AID 2283509)
# Method in brief: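 qRT-PCR read-out of IL6 transcript, normalized to three housekeeping genes, after 48 h chemical exposure of HepaRG cells; 8-point half-log series, top 100 uM, 0.5% DMSO vehicle. Bidirectional curve fitting against DMSO baseline.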
# [7] = read-out: Interleukin 6 Receptor (IL6R), IL6R (gene 3570); experiment: LTEA_HepaRG_IL6R: Life Technologies and Expression Analysis (LTEA) Assay for Interleukin 6 Receptor (IL6R) using HepaRG (AID 2283510)
# Method in brief: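 Cells were thawed, plated and cultured 48 h, then medium was changed to serum-free induction medium. Chemicals were added in duplicate (100 uM top, half-log steps, 0.5% DMSO) for 48 h. Lysates were analyzed by qRT-PCR for IL6R expression.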
# [8] = read-out: Potassium channel subfamily K member 1 (KCNK1), KCNK1 (gene 3775); experiment: LTEA_HepaRG_KCNK1: Life Technologies and Expression Analysis (LTEA) Assay for Potassium channel subfamily K member 1 (KCNK1) using HepaRG (AID 2283511)
# Method in brief: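 HepaRG, 48 h exposure, 8-pt half-log series top 100 uM, 0.5% DMSO vehicle, duplicates. Readout: KCNK1 transcript by qRT-PCR (Fluidigm array), housekeeping-normalized; bidirectional curve fit relative to DMSO baseline.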
# [9] = read-out: Keratin 19 (KRT19), KRT19 (gene 3880); experiment: LTEA_HepaRG_KRT19: Life Technologies and Expression Analysis (LTEA) Assay for Keratin 19 (KRT19) using HepaRG (AID 2283512)
# Method in brief: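 Differentiated human HepaRG cells, plated 48 h, were exposed in duplicate for 48 h in serum-free induction medium to eight half-log concentrations up to 100 uM in 0.5% DMSO. KRT19 mRNA was quantified by qRT-PCR, normalized to ACTB, GAPDH and POLR2A, and fitted bidirectionally versus DMSO.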
# [10] = read-out: JUN Transcription Factor, JUN (gene 3725); experiment: LTEA_HepaRG_JUN: Life Technologies and Expression Analysis (LTEA) Assay for JUN Transcription Factor using HepaRG (AID 2283513)
# Method in brief: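 Read-out is JUN transcript level by TaqMan qRT-PCR, normalized to ACTB, GAPDH and POLR2A, after 48 h chemical treatment of HepaRG cells. Concentration-response spanned eight half-log points up to 100 uM in 0.5% DMSO.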
# [11] = read-out: Lipase C (LIPC), LIPC (gene 3990); experiment: LTEA_HepaRG_LIPC: Life Technologies and Expression Analysis (LTEA) Assay for Lipase C (LIPC) using HepaRG (AID 2283514)
# Method in brief: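 HepaRG, 48 h exposure, 8-pt half-log series from 100 uM in 0.5% DMSO, duplicates. Readout: LIPC mRNA by Fluidigm qRT-PCR, housekeeping-normalized (ACTB/GAPDH/POLR2A). Gain or loss fitted bidirectionally against DMSO baseline.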
# [12] = read-out: Lipoprotein lipase (LPL), LPL (gene 4023); experiment: LTEA_HepaRG_LPL: Life Technologies and Expression Analysis (LTEA) Assay for Lipoprotein lipase (LPL) using HepaRG (AID 2283515)
# Method in brief: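 HepaRG, 48 h exposure, 8-pt half-log dilutions from 100 uM, 0.5% DMSO vehicle, duplicates; qRT-PCR (Fluidigm array) of LPL mRNA vs housekeeping genes; bidirectional curve fit relative to DMSO baseline.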
# [13] = read-out: MicroRNA 122 (MIR122), gene 406906; experiment: LTEA_HepaRG_MIR122: Life Technologies and Expression Analysis (LTEA) Assay for MicroRNA 122 (MIR122) using HepaRG (AID 2283516); also: the transcript read is the microRNA miR-122
# Method in brief: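 Human liver HepaRG cultures receive test chemicals for 48 h at eight half-log concentrations from 100 uM. Expression is quantified by qRT-PCR with ACTB/GAPDH/POLR2A normalization and fitted bidirectionally against 0.5% DMSO.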
# [14] = read-out: matrix metalloproteinase-10 (MMP10), MMP10 (gene 4319); experiment: LTEA_HepaRG_MMP10: Life Technologies and Expression Analysis (LTEA) Assay for matrix metalloproteinase-10 (MMP10) using HepaRG (AID 2283517)
# Method in brief: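 Transcript levels come from Fluidigm qRT-PCR normalized to three housekeeping genes, with curves fitted bidirectionally against 0.5% DMSO. Human HepaRG cells were dosed for 48 hours at concentrations up to 100 uM.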
# [15] = read-out: MYC, MYC (gene 4609); experiment: LTEA_HepaRG_MYC: Life Technologies and Expression Analysis (LTEA) Assay for MYC using HepaRG (AID 2283518)
# Method in brief: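 Differentiated human HepaRG cells, plated 48 h then switched to serum-free induction medium, were exposed in duplicate for 48 h to 8-point half-log series up to 100 uM in 0.5% DMSO. MYC mRNA measured by qRT-PCR, normalized to ACTB/GAPDH/POLR2A.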
# [16] = read-out: matrix metalloproteinase-3 (MMP3), MMP3 (gene 4314); experiment: LTEA_HepaRG_MMP3: Life Technologies and Expression Analysis (LTEA) Assay for matrix metalloproteinase-3 (MMP3) using HepaRG (AID 2283519)
# Method in brief: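 qRT-PCR read-out of MMP3 mRNA (normalised to three housekeeping genes) in HepaRG liver cells after 48 h chemical exposure; 8-point half-log series, top 100 uM, 0.5% DMSO vehicle. Bidirectional curve fitting against DMSO baseline.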
# [17] = read-out: Paternally Expressed 10 (PEG10), PEG10 (gene 23089); experiment: LTEA_HepaRG_PEG10: Life Technologies and Expression Analysis (LTEA) Assay for Paternally Expressed 10 (PEG10) using HepaRG (AID 2283520);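 as to AC50: PEG10 transcript by qRT-PCR normalised to ACTB GAPDH and POLR2A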
# Method in brief: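 Human HepaRG cultures are dosed for 48 h across an eight-point half-log series starting at 100 uM, with 0.5% DMSO as vehicle and baseline. Gain or loss of PEG10 transcript is measured by qRT-PCR and fitted in both directions.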
# [18] = read-out: Nuclear factor NF-kappa-B p105 subunit (Homo sapiens) (UniProt P19838); experiment: LTEA_HepaRG_NFKB1: Life Technologies and Expression Analysis (LTEA) Assay for Nuclear Factor Kappa B Subunit 1 (NFKB1) using HepaRG (AID 2283521);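 as to outcome: TaqMan qRT-PCR transcript normalised to ACTB GAPDH and POLR2A housekeeping genes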
# Method in brief: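 HepaRG, 48 h exposure; 8-pt half-log series from 100 uM in 0.5% DMSO; duplicates. Readout: NFKB1 mRNA by qRT-PCR (Fluidigm arrays), housekeeping-normalized. Gain/loss fit vs DMSO baseline.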
# [19] = read-out: Intercellular Adhesion Molecule 1 (ICAM1), ICAM1 (gene 3383); experiment: LTEA_HepaRG_ICAM1: Life Technologies and Expression Analysis (LTEA) Assay for Intercellular Adhesion Molecule 1 (ICAM1) using HepaRG (AID 2283507)
# Method in brief: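 Differentiated HepaRG cells in serum-free induction medium were exposed in duplicate for 48 h to eight half-log concentrations up to 100 uM in 0.5% DMSO. Transcript levels were measured by qRT-PCR normalized to ACTB, GAPDH and POLR2A; bidirectional fits relative to DMSO.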
# [20] = read-out: Insulin-like growth factor-binding protein 1 (IGFBP1), IGFBP1 (gene 3484); experiment: LTEA_HepaRG_IGFBP1: Life Technologies and Expression Analysis (LTEA) Assay for Insulin-like growth factor-binding protein 1 (IGFBP1) using HepaRG (AID 2283508)
# Method in brief: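 Differentiated human HepaRG cells in serum-free induction medium were exposed in duplicate for 48 h to eight concentrations, top 100 uM with half-log dilutions, in 0.5% DMSO. Transcript levels came from qRT-PCR normalised to ACTB, GAPDH and POLR2A, fitted bidirectionally against DMSO.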
# Hypoxia-inducible factor 1-alpha (Homo sapiens), sequence (Q16665 whole entry, looked up): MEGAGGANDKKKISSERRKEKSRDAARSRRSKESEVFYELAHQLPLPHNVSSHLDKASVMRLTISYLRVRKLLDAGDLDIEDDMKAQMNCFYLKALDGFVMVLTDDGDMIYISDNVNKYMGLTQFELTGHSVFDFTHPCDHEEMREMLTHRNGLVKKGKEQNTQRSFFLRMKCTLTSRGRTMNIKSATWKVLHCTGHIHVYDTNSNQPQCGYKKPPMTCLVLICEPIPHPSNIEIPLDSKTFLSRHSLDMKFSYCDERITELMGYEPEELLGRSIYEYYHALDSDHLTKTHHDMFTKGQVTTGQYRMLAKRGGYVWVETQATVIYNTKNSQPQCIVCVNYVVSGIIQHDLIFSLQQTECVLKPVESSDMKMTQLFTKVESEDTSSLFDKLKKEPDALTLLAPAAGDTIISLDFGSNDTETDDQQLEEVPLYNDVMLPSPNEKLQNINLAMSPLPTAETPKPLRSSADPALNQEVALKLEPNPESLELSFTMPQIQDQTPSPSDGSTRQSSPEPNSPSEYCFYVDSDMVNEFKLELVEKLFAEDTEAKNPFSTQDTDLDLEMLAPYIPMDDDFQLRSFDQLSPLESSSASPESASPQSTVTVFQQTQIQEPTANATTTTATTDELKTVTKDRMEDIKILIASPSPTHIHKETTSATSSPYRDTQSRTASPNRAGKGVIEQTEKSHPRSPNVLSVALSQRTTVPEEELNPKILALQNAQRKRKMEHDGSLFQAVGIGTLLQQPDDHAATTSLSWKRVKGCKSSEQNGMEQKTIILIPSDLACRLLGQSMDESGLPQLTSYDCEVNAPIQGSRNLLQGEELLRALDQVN
# Nuclear factor NF-kappa-B p105 subunit (Homo sapiens), sequence (P19838 whole entry, looked up): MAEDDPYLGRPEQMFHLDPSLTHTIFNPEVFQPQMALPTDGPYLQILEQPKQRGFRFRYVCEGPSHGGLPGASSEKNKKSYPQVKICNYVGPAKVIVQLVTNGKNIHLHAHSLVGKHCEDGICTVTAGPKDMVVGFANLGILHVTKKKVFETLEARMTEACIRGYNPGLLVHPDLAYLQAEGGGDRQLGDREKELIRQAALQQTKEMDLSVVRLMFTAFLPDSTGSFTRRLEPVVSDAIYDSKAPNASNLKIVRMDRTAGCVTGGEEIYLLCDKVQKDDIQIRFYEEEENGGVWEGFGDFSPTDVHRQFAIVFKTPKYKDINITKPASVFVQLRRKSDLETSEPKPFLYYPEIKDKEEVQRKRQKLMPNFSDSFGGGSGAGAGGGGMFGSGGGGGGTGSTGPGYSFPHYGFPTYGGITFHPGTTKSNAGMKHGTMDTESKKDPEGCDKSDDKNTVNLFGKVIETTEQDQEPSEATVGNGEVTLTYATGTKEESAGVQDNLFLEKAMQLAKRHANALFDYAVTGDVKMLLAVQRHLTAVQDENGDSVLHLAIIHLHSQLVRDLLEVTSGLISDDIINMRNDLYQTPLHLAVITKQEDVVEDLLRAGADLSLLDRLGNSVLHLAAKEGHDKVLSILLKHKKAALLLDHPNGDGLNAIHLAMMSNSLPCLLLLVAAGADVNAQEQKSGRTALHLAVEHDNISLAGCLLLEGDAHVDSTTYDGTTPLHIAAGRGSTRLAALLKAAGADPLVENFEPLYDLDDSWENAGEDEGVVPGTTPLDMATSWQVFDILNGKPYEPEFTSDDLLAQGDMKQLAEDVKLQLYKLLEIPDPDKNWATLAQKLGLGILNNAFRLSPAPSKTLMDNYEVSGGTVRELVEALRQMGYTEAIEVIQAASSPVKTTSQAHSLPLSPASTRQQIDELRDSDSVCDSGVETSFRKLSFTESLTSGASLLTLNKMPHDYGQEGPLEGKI
smiles,measurement,setting,value
Cc1ccc2oc(CN(Cc3ccccc3)C(=O)Nc3c(F)cc(F)cc3F)c(-c3ccc(Cl)cc3)c2c1,outcome,[1],inactive
same,outcome,[2],inactive
same,AC50,[3],44.2 µM (active)
same,outcome,[4],inactive
same,AC50,[5],30.2 µM (active)
same,outcome,[6],inactive
same,outcome,[7],inactive
same,outcome,[8],inactive
same,outcome,[9],inactive
same,outcome,[10],inactive
same,AC50,[11],44.2 µM (active)
same,AC50,[12],56.4 µM (active)
same,outcome,[13],inactive
same,outcome,[14],inactive
same,AC50,[15],44.2 µM (active)
same,outcome,[16],inactive
same,outcome,[17],inactive
same,outcome,[18],inactive
CN1C(=O)CC[C@H]1c1cccnc1,outcome,[1],inactive
same,outcome,[3],inactive
same,outcome,[4],inactive
same,outcome,[5],inactive
same,outcome,[19],inactive
same,outcome,[6],inactive
same,outcome,[7],inactive
same,outcome,[8],inactive
same,outcome,[9],inactive
same,outcome,[10],inactive
same,outcome,[11],inactive
same,outcome,[12],inactive
same,outcome,[13],inactive
same,outcome,[14],inactive
same,outcome,[15],inactive
same,outcome,[16],inactive
same,outcome,[17],inactive
same,outcome,[18],inactive
CN1C(=O)N(c2ccccc2Br)Cc2cnc(Nc3ccc4c(c3)OCC(CO)O4)nc21 (stereo not given),AC50,[1],92.4 µM (active)
same,AC50,[2],1.33 µM (active)
same,AC50,[3],75.4 µM (active)
same,outcome,[4],inactive
same,AC50,[5],32.7 µM (active)
same,AC50,[6],11.6 µM (active)
same,outcome,[7],inactive
same,outcome,[8],inactive
same,AC50,[9],6.5 µM (active)
same,AC50,[10],12.1 µM (active)
same,AC50,[11],71.8 µM (active)
same,AC50,[12],31.8 µM (active)
same,AC50,[13],63.2 µM (active)
same,outcome,[14],inactive
same,outcome,[15],inactive
same,outcome,[16],inactive
same,outcome,[17],inactive
same,AC50,[18],19.5 µM (active)
CCCCCCCC[Si](OCC)(OCC)OCC,outcome,[1],inactive
same,outcome,[2],inactive
same,outcome,[3],inactive
same,outcome,[4],inactive
same,outcome,[5],inactive
same,outcome,[6],inactive
same,outcome,[7],inactive
same,outcome,[8],inactive
same,outcome,[9],inactive
same,outcome,[10],inactive
same,outcome,[11],inactive
same,outcome,[12],inactive
same,outcome,[13],inactive
same,outcome,[14],inactive
same,outcome,[15],inactive
same,outcome,[16],inactive
same,outcome,[17],inactive
same,outcome,[18],inactive
O=C(O)c1ccccc1-n1cc(C(=O)O)c(=O)c2cc(Nc3c(F)cc(F)cc3Cl)c(Cl)cc21,outcome,[1],inactive
same,outcome,[2],inactive
same,outcome,[3],inactive
same,outcome,[4],inactive
same,outcome,[5],inactive
same,outcome,[6],inactive
same,outcome,[7],inactive
same,outcome,[8],inactive
same,outcome,[9],inactive
same,outcome,[10],inactive
same,outcome,[11],inactive
same,outcome,[12],inactive
same,outcome,[13],inactive
same,outcome,[14],inactive
same,outcome,[15],inactive
same,outcome,[16],inactive
same,AC50,[17],21.1 µM (active)
same,outcome,[18],inactive
c1ccc2n[nH]nc2c1,outcome,[1],inactive
same,outcome,[2],inactive
same,outcome,[3],inactive
same,outcome,[4],inactive
same,outcome,[5],inactive
same,outcome,[20],inactive
same,outcome,[6],inactive
same,outcome,[7],inactive
same,outcome,[8],inactive
same,outcome,[9],inactive
same,outcome,[10],inactive
same,outcome,[11],inactive
same,outcome,[12],inactive
same,outcome,[13],inactive
same,outcome,[14],inactive
same,outcome,[15],inactive
same,outcome,[16],inactive
same,outcome,[17],inactive
same,outcome,[18],inactive
O=C1O[C@H]([C@@H](O)CO)C(O)=C1O,outcome,[1],inactive
same,outcome,[2],inactive
same,outcome,[3],inactive
same,outcome,[4],inactive
same,outcome,[5],inactive
same,outcome,[20],inactive
same,outcome,[6],inactive
same,outcome,[7],inactive
same,outcome,[8],inactive
same,outcome,[11],inactive
same,outcome,[12],inactive
same,outcome,[13],inactive
same,outcome,[14],inactive
same,outcome,[15],inactive
same,outcome,[16],inactive
same,outcome,[17],inactive
